Sampled rows, rich in hits. Any-hit rate of the full collection: about 18%.
TDP1 cell noCPT: qHTS for Inhibitors of human tyrosyl-DNA phosphodiesterase 1 (TDP1): qHTS in cells in absence of CPT | DT40 Tdp1-/- hTDP1 cells, no CPT, ATP luminescence, 48 h | Potency, µM (doses to about 46.2 µM), without a hit: at the top dose activity change, negative = growth inhibition, hits mostly inhibitors | 420,000 compounds, 15% hits; also: potency is read from the fitted curve at half-maximal effect; % is scaled to controls: 0 for no effect and ±100 for the full control effect; nearly all actives have a fitted effect of over 55% in size
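Camptothecin absent (DMSO only). Human TDP1-complemented DT40 knockout cells, 400 cells/well, 37 °C for minimum 48 hr; ATP measured via CellTiter-Glo, 30 min dark incubation, luminescence.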
IL-1B inflam inh: inhibitors of inflammasome signaling (IL-1 beta secretion); THP-1 LPS/ATP IL-1B secretion, AlphaLISA, 16 h; hits give low values; activity change, % at 57.5 µM; 360,000 compounds, 4.7% hits; in the data active = activity change below about -50%; inconclusive = mostly about -30% to -49%; also: % is scaled to controls: 0 for no effect and ±100 for the full control effect
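THP-1 cells pretreated 1 hr with compounds (up to 57.5 uM final), then stimulated with LPS (250 ng/mL final) plus ATP (1.25 mM final); secreted IL-1B measured by AlphaLISA after 16 hr, decreased signal indicating inhibition.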
HepG2 tox: counter-screen for TGF-b inhibitors: cytotoxicity in HepG2 cells | Potency, µM (highest dose often 46.1 µM), inactives show at the highest dose activity change, negative = cytotoxicity, usual class: cytotoxic | AID 588856 | 410,000 compounds, 0.76% hits | HepG2 CAGA-GFP viability, ATP luminescence, 18 h; also: potency is read from the fitted curve at half-maximal effect
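CellTiter-Glo luminescence gave cytotoxicity after 18 hours at 37 degrees C. The cells were HepG2 CAGA-GFP in 1% FBS DMEM, stimulated with 500 pg/mL TGF-beta after compound addition. %Activity was normalised to no-cell wells (complete cell-killing) and DMSO (no toxicity), and curves were fitted and classified.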
TDP1 cell CPT: growth inhibition of DT40 Tdp1-/-;hTDP1 cells with camptothecin (screen for TDP1 inhibitors). AID 686979. Potency, µM (titrated, usually from 46.2 µM), without a hit: top-dose activity change, negative = growth inhibition, actives largely listed as inhibitors. chicken DT40 Tdp1-/-;hTDP1 cells + 20 nM CPT, ATP luminescence, 48 h. 420,000 compounds, 12% hits; also: potency is read from the fitted curve at half-maximal effect; % is scaled to controls: 0 for no effect and ±100 for the full control effect; nearly all actives have a fitted effect of over 55% in size
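Cell growth measured by CellTiter-Glo luminescence after a minimum 48 h, 37 C compound exposure with 20 nM CPT in Tdp1-knockout DT40 cells stably expressing hTDP1, seeded 400/well; qHTS titration format.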
TGFb SMAD3 inh: inhibitors of TGF-b signaling; AID 588855; HepG2 CAGA-GFP TGF-b/SMAD3 reporter, GFP fluorescence, 18 h; TGF-beta stimulated, 500 pg/mL final; Potency, µM (highest dose often 46.1 µM), without a hit: at the highest dose activity, negative = inhibition, actives largely listed as inhibitors; 410,000 compounds, 1.2% hits; also: potency is read from the fitted curve at half-maximal effect; % is scaled to controls: 0 for no effect and ±100 for the full control effect; nearly all actives have a fitted effect of over 65% in size
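HEPG2 CAGA-GFP cells (1000/well, DMEM with 1% FBS) were pre-incubated 2 h at 37 degrees C, given compound by pin tool, then stimulated with TGF-beta at 500 pg/mL final for 18 h before per-cell GFP fluorescence imaging.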
TDP1 inh: TDP1 (human) enzyme inhibition; Q9NUW8; recombinant TDP1, AlphaScreen DNA substrate cleavage; Potency, µM (highest dose often 130 µM), without a hit: at the top dose activity change, negative = inhibition, usual class: inhibitors; 350,000 compounds, 0.28% hits; AID 485290; also: potency is read from the fitted curve at half-maximal effect; % is scaled to controls: 0 for no effect and ±100 for the full control effect; nearly all actives have a fitted effect of over 40% in size
Target sequence (Q9NUW8 whole entry, looked up): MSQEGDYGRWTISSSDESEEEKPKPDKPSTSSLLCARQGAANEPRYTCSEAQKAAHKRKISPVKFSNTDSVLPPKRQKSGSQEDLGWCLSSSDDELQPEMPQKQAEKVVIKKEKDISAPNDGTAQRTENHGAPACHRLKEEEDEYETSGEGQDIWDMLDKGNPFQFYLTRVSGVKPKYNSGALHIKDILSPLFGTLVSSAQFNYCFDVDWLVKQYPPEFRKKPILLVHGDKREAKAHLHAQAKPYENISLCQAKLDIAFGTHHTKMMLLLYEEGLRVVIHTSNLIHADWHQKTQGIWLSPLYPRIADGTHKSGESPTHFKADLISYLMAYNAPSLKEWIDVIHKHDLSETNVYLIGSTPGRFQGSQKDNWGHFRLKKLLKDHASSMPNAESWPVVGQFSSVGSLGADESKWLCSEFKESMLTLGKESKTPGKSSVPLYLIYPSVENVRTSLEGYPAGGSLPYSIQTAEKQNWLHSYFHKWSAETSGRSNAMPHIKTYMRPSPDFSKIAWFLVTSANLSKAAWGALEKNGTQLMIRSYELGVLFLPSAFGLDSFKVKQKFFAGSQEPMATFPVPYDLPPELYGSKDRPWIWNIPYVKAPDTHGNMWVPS
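Recombinant E. coli-expressed Tdp1 (1 nM) preincubated with compound 15 min at RT, then 5'-biotin/3'-phosphotyrosine-FITC DNA substrate (15 nM) added for 5 min. AlphaScreen beads (10 ug/ml) added, 10 min RT; tyrosine-FITC cleavage read as signal loss.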
Numbers without * were called inactive; [ ] = remark or other dose. Unless noted, calls follow the shape of the dose curve; as a rule, active = well fitted curve in the direction sought with a large enough effect; inconclusive = small, poorly fitted or top-dose-only effect, or another doubt; inactive = no such curve, though single readings can be large; an effect the other way counts as inactive or inconclusive.

O=S(=O)(NC(CO)Cc1ccccc1)c1ccc(Br)cc1F (stereo not drawn) was read as TDP1 cell noCPT -23.2%, IL-1B inflam inh 14.0, HepG2 tox -7.9%, TDP1 cell CPT -5.2% and TGFb SMAD3 inh -5.1%.
Screening Cc1ccccc1C1(CC(=O)N2CC3CC4CC(C3)CC2C4)CC(=O)N(Cc2cccnc2)C1=O (stereo not drawn) returned TDP1 cell noCPT inconclusive and TDP1 cell CPT -7.9%[9.04 µM].
For CCCCN1CC[C@H]2C=CC[C@@H](C(=O)Nc3nccs3)[C@H]2C1=O the results were TDP1 cell noCPT -2.7%, IL-1B inflam inh -1.2, HepG2 tox 13.7%, TDP1 cell CPT -4.7% and TGFb SMAD3 inh inconclusive.
`Cc1ccc(S(=O)(=O)NCCOc2cc(C)ccc2C)cc1` gave TDP1 cell noCPT -21.4%, IL-1B inflam inh 46.5, HepG2 tox -16.4%, TDP1 cell CPT inconclusive, TGFb SMAD3 inh -3.4% and TDP1 inh 1.9%.
For CCOc1ccccc1NC(=O)CCc1c(C)nc2cc(-c3ccccc3)nn2c1C the results were TDP1 cell noCPT 11.6µM*, HepG2 tox 6.3%, TDP1 cell CPT 18.4µM*, TGFb SMAD3 inh -7.0% and TDP1 inh 6.9%.
Screening Cc1ccccc1CC1(CO)CCCN(C(=O)c2ccc(F)cc2)C1 (stereo not drawn) returned TDP1 cell noCPT inconclusive, IL-1B inflam inh -12.7, HepG2 tox -4.7%, TDP1 cell CPT inconclusive, TGFb SMAD3 inh -12.1% and TDP1 inh 0.0%.
N#Cc1ccccc1NS(=O)(=O)c1ccc(N2CCCCS2(=O)=O)cc1 was read as TDP1 cell noCPT -3.8%, HepG2 tox -3.0%, TDP1 cell CPT -4.5%, TGFb SMAD3 inh -1.7% and TDP1 inh -1.2%.
Screening CCOC(=O)C1(C)CCN1C(=O)c1ccccc1 (stereo not drawn) returned TDP1 cell noCPT -12.9%, IL-1B inflam inh 0.3, HepG2 tox -20.2%, TDP1 cell CPT -17.0% and TGFb SMAD3 inh -11.7%.
For C[C@H](CO)N1C[C@H](C)[C@@H](CN(C)CC2CCCCC2)Oc2c(NC(=O)CCC(F)(F)F)cccc2C1=O the results were TDP1 cell noCPT 14.6µM*, IL-1B inflam inh 7.3, HepG2 tox -10.2%, TDP1 cell CPT 20.6µM*, TGFb SMAD3 inh -0.6% and TDP1 inh 2.7%.
For CC1=C(C#N)C(c2cn(-c3ccccc3)nc2-c2cccs2)C(C#N)=C(C)N1 the results were TDP1 cell noCPT -23.6%, IL-1B inflam inh -90.4*, HepG2 tox -6.9%, TDP1 cell CPT -17.9%, TGFb SMAD3 inh -13.8% and TDP1 inh 3.0%.
c1ccc2nccnc2c1 was read as TDP1 cell noCPT 1.12µM*, HepG2 tox 3.98µM*, TDP1 cell CPT 0.794µM* and TGFb SMAD3 inh 2.82µM*.
For COC(=O)Nc1cc(C)nc2ccccc12 the results were TDP1 cell noCPT -20.5%, IL-1B inflam inh 14.9, HepG2 tox -8.9%, TDP1 cell CPT -16.0%, TGFb SMAD3 inh 4.4% and TDP1 inh -5.9%.
COc1ccc(Nc2nc3ccccc3c3nnc(C)n23)cc1Cl was read as TDP1 cell noCPT 6.51µM*, HepG2 tox -18.1%, TDP1 cell CPT 10.3µM*, TGFb SMAD3 inh -0.3% and TDP1 inh 2.1%[12.3 µM].
Screening Cc1c(C)n(Cc2ccccc2)c2ccc(C(=O)OCCCN(C)C)cc12 returned TDP1 cell noCPT 20.6µM*, IL-1B inflam inh -108.8*, HepG2 tox 17.8µM*, TDP1 cell CPT inconclusive, TGFb SMAD3 inh inconclusive and TDP1 inh 2.8%.

Screens (PubChem)
